Results filed as inconclusive are left out. Activity calls are given as the source filed them. The calls were made as follows: active = hit-call score of the fitted dose curve at least 0.9, where 1 is the maximum; inconclusive = response in the unintended direction; inactive = score below 0.9.
The compounds below were run against human Vitamin D Receptor (VDR), VDR (gene 7421) (UniProt P11473) (assay: ATG_VDR_TRANS: Attagene TRANS-FACTORIAL HepG2 Assay for human Vitamin D Receptor (VDR) (AID 2283022)).
human Vitamin D Receptor (VDR), VDR (gene 7421), sequence (P11473 whole entry, looked up, the tested form may be a part): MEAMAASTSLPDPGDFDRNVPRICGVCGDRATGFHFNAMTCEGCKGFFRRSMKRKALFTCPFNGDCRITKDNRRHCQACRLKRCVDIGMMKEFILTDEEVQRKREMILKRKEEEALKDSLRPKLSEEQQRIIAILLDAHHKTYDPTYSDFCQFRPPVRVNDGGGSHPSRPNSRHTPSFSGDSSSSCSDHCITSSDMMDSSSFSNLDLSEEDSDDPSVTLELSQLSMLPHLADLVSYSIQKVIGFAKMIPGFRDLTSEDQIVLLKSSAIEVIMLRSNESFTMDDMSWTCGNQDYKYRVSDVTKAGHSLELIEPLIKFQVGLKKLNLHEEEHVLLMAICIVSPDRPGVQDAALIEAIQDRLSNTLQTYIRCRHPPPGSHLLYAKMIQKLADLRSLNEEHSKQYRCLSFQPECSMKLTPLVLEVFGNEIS
In short: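 RT-PCR/capillary electrophoresis read-out of reporter mRNA induction in transiently transfected HepG2; 24 h dosing; chimeric NR-Gal4 (TRANS format); gain-of-signal fit against DMSO baseline.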

Compound	outcome	AC50
CCOC(=O)[C@H](O)[C@@H](O)C(=O)OCC	inactive	
CC(=O)OC1CCCCC1	inactive	
Oc1ccc(-c2ccccc2)c(Cl)c1	inactive	
C=C[C@@]1(C)CC(=O)[C@]2(O)[C@@]3(C)[C@@H](O)CCC(C)(C)[C@@H]3[C@H](O)[C@H](OC(C)=O)[C@@]2(C)O1	inactive	
CC(=O)OC(C)c1ccccc1 (centres undefined)	inactive	
CCC1COC(=O)O1 (centres undefined)	inactive	
Cc1cc(=O)[nH]c(=O)[nH]1	inactive	
CC1CCC(C(C)(C)S)C(=O)C1 (centres undefined)	inactive	
CCN(CC)c1cccc(C)c1	inactive	
COc1cc(C)ccc1O	inactive	
CC(C)=NNC(N)=S	inactive	
CC(C)(C)N	inactive	
C=CC(=O)O[C@H]1C[C@@H]2CC[C@@]1(C)C2(C)C	inactive	
C=C(C)C1CC=C(C)C(OC(C)=O)C1 (centres undefined)	inactive	
CC(=O)C(C)C	inactive	
CCCCCCOc1ccc(N)cc1	inactive	
CCc1cccc(CC)c1	inactive	
O=C(O)CCC(=O)O	inactive	
C=CC(=O)OCCCCCCCCCC	inactive	
CCCCCCCCCCCCCCCCCCOS(=O)(=O)O		119 µM (active)
O=C(O)C1CCC(C(=O)O)CC1 (centres undefined)	inactive	
CC(=O)OCCc1ccccc1	inactive	
CCCCC/C=C\C/C=C\CCCCCCCC(=O)O	inactive	
CC(=O)OCc1ccccc1	inactive	
CC1CC(=O)CC(C)(C)C1 (centres undefined)	inactive	
CCCC(CC)c1ccccc1 (centres undefined)	inactive	
CCCCC(CC)COS(=O)(=O)O (centres undefined)	inactive	
CC1=NN(c2ccc(S(=O)(=O)O)cc2)C(=O)C1N=Nc1ccccc1 (centres undefined)	inactive	
CCCCCCCCCC[N+](C)(CCCCCCCCCC)CCC[Si](OC)(OC)OC	inactive	

— PubChem BioAssay (EPA / NIEHS)
